A word on the AC50: it is the concentration giving half of the maximal activity seen.

Here are results for 22 molecules from PubChem BioAssay (EPA / NIEHS).

Each structure is given as a SMILES string. Where “and” joins values, the source holds several entries; their conditions need not be identical. Identical values can stand only once. Results filed as inconclusive are left out. Calls of active or inactive are those of the source. How the source made its calls, unless noted: active means hit-call score of the fitted dose curve at least 0.9, where 1 is the maximum; inactive means score below 0.9.

Read-out in the first assay: Collagen I, COL1A1 (gene 1277)
Briefly: BSK_MyoF_CollagenI: BioMAP Diversity Plus: MyoF Assay for Collagen I Biomarker Activity (AID 2284238). The conditions noted are these: primary human lung fibroblasts. The procedure, abridged: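 Collagen I levels measured by ELISA on human lung fibroblast cultures 24 h post-dosing, with curve fitting in the positive direction relative to DMSO; SRB staining of parallel wells marked cytotoxicity.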
With `Cc1ccc(C(=O)c2ccccc2)cc1`, the outcome was inactive.
As to `C=CC(=O)OCCC(F)(F)C(F)(F)C(F)(F)C(F)(F)C(F)(F)C(F)(F)C(F)(F)C(F)(F)F`, the result was inactive.
As for `COc1cccc(O)c1`, the outcome was inactive.
For the molecule `O=P(O)(O)CCC(F)(F)C(F)(F)C(F)(F)C(F)(F)C(F)(F)C(F)(F)C(F)(F)C(F)(F)F`, the result was inactive.
Turning to `CC[N+](CC)(CC)Cc1ccccc1`, the result was inactive.
Take `CC(C)(C)c1ccc(O)c(O)c1`: the AC50 was 27.4 µM (active).
Turning to `Clc1ccc(Nc2nnc(Cc3ccncc3)c3ccccc23)cc1`, the result was inactive.
Turning to `Cc1ccc(N=Nc2c(O)ccc3ccccc23)c(C)c1`, the outcome was inactive.
As for `O=C(CC(=O)C(F)(F)C(F)(F)C(F)(F)F)c1cccs1`, the AC50 was 17.8 µM (active) and 7.76 µM (active).
On to `OCCN1CN(CCO)CN(CCO)C1`, for which the result was inactive.
In the case of `OCC(F)(F)C(F)(F)C(F)(F)C(F)(F)C(F)(F)C(F)(F)C(F)(F)C(F)(F)C(F)(F)C(F)(F)C(F)(F)F`, the result was inactive.
The same measure, in the same setting: then `O=C(O)CCC(F)(F)C(F)(F)C(F)(F)C(F)(F)C(F)(F)C(F)(F)F`, with “inactive”; and `O=C(O)CCC(F)(F)C(F)(F)C(F)(F)C(F)(F)C(F)(F)F`, with “inactive”.
As for `O=C(O)C(F)(F)OC(F)(F)C(F)(F)OC(F)(F)C(F)(F)OC(F)(F)C(F)(F)C(F)(F)C(F)(F)F`, the AC50 is 9.61 µM (active) and 5.9 µM (active).
As for `COc1cc(OC)nc(NC(=O)NS(=O)(=O)Nc2ccccc2C(=O)N(C)C)n1`, the outcome was inactive.
`CN(CCO)S(=O)(=O)C(F)(F)C(F)(F)C(F)(F)C(F)(F)C(F)(F)C(F)(F)C(F)(F)C(F)(F)F`: the AC50 is 1.82 µM (active) and 2.36 µM (active).
As for `CC1=NN(c2ccccc2)C(=O)C1`, the result was inactive.
Regarding `O=C1c2ccc(O)c(O)c2C(=O)c2c(O)ccc(O)c21`, the outcome was inactive.
`CN(C)c1ccc(C(=C2C=CC(=[N+](C)C)C=C2)c2ccccc2)cc1`: the AC50 is 0.0082 µM (active).
As for `O=P(O)(O)CCC(F)(F)C(F)(F)C(F)(F)C(F)(F)C(F)(F)C(F)(F)F`, the result was inactive.
Still for that read-out and setting: then `Oc1cc2ccccc2cc1O`, with “inactive”; and `C=CC(C)(CCC=C(C)C)OC(C)=O` (configuration not stated), with “inactive”.

Tested on in another assay: not listed separately
Briefly: CCTE_Mundy_HCI_hNP1_Casp3_7: CCTE's Caspase-Glo 3/7 Assay in human neuroprogenitor cells for Apoptosis, Mundy Lab (AID 2284240).
Conditions: not given
Put shortly: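 Neuroepithelial-lineage stem cells from WA09 embryonic cells were treated with chemicals after 40–44 h of culture. Twenty-four hours later, caspase-3/7 activation was detected luminescently after a 30 min room-temperature reagent step, with DMSO as baseline.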
Consider `C=CC(=O)OCCC(F)(F)C(F)(F)C(F)(F)C(F)(F)C(F)(F)C(F)(F)C(F)(F)C(F)(F)F`, for which the molecule was called inactive.
For the molecule `O=P(O)(O)CCC(F)(F)C(F)(F)C(F)(F)C(F)(F)C(F)(F)C(F)(F)C(F)(F)C(F)(F)F`, the call was inactive.
For the molecule `O=C(CC(=O)C(F)(F)C(F)(F)C(F)(F)F)c1cccs1`, the outcome was inactive.
For `OCC(F)(F)C(F)(F)C(F)(F)C(F)(F)C(F)(F)C(F)(F)C(F)(F)C(F)(F)C(F)(F)C(F)(F)C(F)(F)F`, the molecule was classed as inactive.
For the molecule `O=P(O)(O)CCC(F)(F)C(F)(F)C(F)(F)C(F)(F)C(F)(F)C(F)(F)F`, the call was inactive.

Tested on in another assay: not listed separately
Briefly: CCTE_Mundy_HCI_hNP1_CellTiter: CCTE's Cell Titer-Glo 2 Assay in human neuroprogenitor cells for Viability, Mundy Lab (AID 2284241; active means hit-call score of the fitted dose curve at least 0.9, where 1 is the maximum).
Conditions: not given
The procedure, abridged: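 Measures ATP content in human neural progenitors derived from WA09 embryonic cells. Read-out at 26.5 hours after dosing, with DMSO serving as the negative control and baseline.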
On the technique in general: Cellular ATP, detected with luciferase, serves as a proxy for viable cell number.
Consider `C=CC(=O)OCCC(F)(F)C(F)(F)C(F)(F)C(F)(F)C(F)(F)C(F)(F)C(F)(F)C(F)(F)F`, for which the molecule was called inactive.
Turning to `O=P(O)(O)CCC(F)(F)C(F)(F)C(F)(F)C(F)(F)C(F)(F)C(F)(F)C(F)(F)C(F)(F)F`, the result was inactive.
Take `O=C(CC(=O)C(F)(F)C(F)(F)C(F)(F)F)c1cccs1`: the molecule was called inactive.
Still for that read-out and setting: then `OCC(F)(F)C(F)(F)C(F)(F)C(F)(F)C(F)(F)C(F)(F)C(F)(F)C(F)(F)C(F)(F)C(F)(F)C(F)(F)F`, with “inactive”; and `O=P(O)(O)CCC(F)(F)C(F)(F)C(F)(F)C(F)(F)C(F)(F)C(F)(F)F`, with “inactive”.
